Assay results reported in PubChem BioAssay AID2216 (Broad Institute, 2009).
Screen size: about 300,000 compounds; about 3,300 (1.1%) were called active. About 6% were inconclusive and are not listed. For the sample, actives were picked, then their nearest neighbours and some compounds at random. Values without a mark were called inactive.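 Rule for the calls: active = more than half of the replicate wells show a fall in the fluorescence ratio signal beyond about 16% (limit read from the data, passing the limit was not always enough); inconclusive = exactly half of the replicate wells pass the set limit; inactive = fewer than half of replicates pass the limit.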

Tested on: Ran GTPase (GTP-bound) - importin-beta complex
Assay: disruptors of Ran-importin-beta complex formation – biochemical, FRET, CFP-Ran, YFP-importin-beta, homogeneous, primary screen (AID 2216);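 note: 0% = DMSO wells and 100% = Ran loaded with GDP instead of GTP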
Settings: cell-free CFP-Ran/YFP-importin-beta FRET ratio; stronger effect = higher value; concentration not given here

Row | Compound | inhibition
1 | CCCc1cc(=O)oc2c(C)c(OCC(=O)N3CCC(C(=O)O)CC3)ccc12 | 0.461%
2 | O=C(COc1ccccc1)Nc1cc2c3c(c1)CC(=O)N3CCC2 | 0.812%
3 | O=C(Nc1cnccn1)c1cccnc1 | 15.8% (active)
4 | COc1ccc(NC(=O)CN(C)C(=O)Cc2coc3cc(C)c(C)cc23)cc1 | 0.0585%
5 | CS(=O)(=O)c1ccc(Cl)c(NC(=O)COC(=O)c2ncc(Cl)c(Cl)c2Cl)c1 | -0.161%
6 | COCC1CCN(C(=O)c2ccc3oc(Cc4ccccc4)nc3c2)C1 (stereo not given) | 1.03%
7 | CN(C)N1C(N)=C(C#N)C(c2ccc(Br)cc2)C2=C1CCCC2=O (stereo not given) | -0.393%
8 | Cc1cccc(NC(=O)c2ccc(S(=O)(=O)N(C)CC3CCCO3)cc2)c1C (stereo not given) | -0.172%
9 | O=C(Nc1cccc(NC(=O)c2ccccc2[N+](=O)[O-])c1)c1ccccc1Cl | 1.99%
10 | CC(=O)c1c(-c2ccccc2)c2ccccc2[nH]c1=O | -2.98%
11 | Cc1cc(C)c(C)c(S(=O)(=O)N2CCN(C(=O)c3ccc4c(=O)n5c(nc4c3)CCC5)CC2)c1C | 0.31%
12 | COc1cnn(-c2ccc([N+](=O)[O-])cc2)c(=O)c1Cl | 9.19%
13 | COc1ccc(OC)c(S(=O)(=O)N2CCCC(C(=O)N3CCC(C(N)=O)CC3)C2)c1 (stereo not given) | 6.32%
14 | COC(=O)c1ccc2c(C(C)(C)O)c(C(C)(C)O)[nH]c2c1 | 35.4% (active)
15 | COc1ccc(NC(=O)CCC(=O)N2CCN(S(=O)(=O)c3ccc(C)cc3)CC2)c(OC)c1 | 2.41%
16 | Cc1ccc(NC(=O)CN2CCc3ccccc3C2)cc1 | -0.397%
17 | O=c1cc(CN2CCN(S(=O)(=O)/C=C/c3ccccc3)CC2)c2ccc(O)cc2o1 | 21% (active)
18 | CC(C)(C)c1ccc(C(=O)NCCC(=O)NCc2ccco2)cc1 | 1.67%
19 | COc1ccccc1C(=O)NC(CCSC)C(=O)N1CCN(C/C=C/c2ccccc2)CC1 (stereo not given) | 0.266%
20 | CCOc1cc(C(=O)Nc2ccc(S(=O)(=O)Nc3cnc4ccccc4n3)cc2)cc(OCC)c1OCC | 7.91%

Row | Compound | inhibition
21 | COC(=O)COc1ccc2c(c1C)O/C(=C\c1ccco1)C2=O | 47.4% (active)
22 | O=C(N/N=C/c1cccnc1)c1cc2ccccc2cc1O | -5.78%
23 | O=c1c(-c2ccccc2)coc2cc(O)ccc12 | -0.924%
24 | CCOC(=O)/C(C#N)=C/c1ccc(N2CCCCC2)cc1 | 91% (active)
25 | CCOC(=O)c1ccc2c(c1)nc(C)n2CC | -1.9%
26 | COC(=O)c1cccc(NS(C)(=O)=O)c1 | 3.63%
27 | CCCC1OC23CCCCC2C(C#N)(C#N)C1(C#N)C(=N)O3 (stereo not given) | 41.6% (active)
28 | Cc1ccccc1OCC(=O)NNC(=O)c1ccc(-n2cncn2)c([N+](=O)[O-])c1 | 3.51%
29 | CCOC(=O)c1cccc(NS(=O)(=O)c2c(C(=O)N3CCCCCC3)c(C)n(C)c2C)c1 | -0.759%
30 | CCOC(=O)CCCN1CC(O)=C(c2nc3ccccc3s2)C1=N | -2.49%
31 | COc1cc(/C=N/O)ccc1OCc1ccc([N+](=O)[O-])cc1 | -0.23%
32 | CC(C)c1cc(NCc2ccccn2)n2c(nc3ccccc32)c1C#N | 51% (active)
33 | COc1cccc(C(=O)OCc2cc(=O)oc3c(C)c(C)ccc23)c1OC | -2.35%
34 | CCN1CCN(C(c2cccnc2)c2cc(Cl)c3cccnc3c2O)CC1 (stereo not given) | 2.34%
35 | Cc1c(C)n2c(SCC(=O)NC3CCCC3)nnc2[nH]c1=O | 1.36%
36 | CN1CCN(c2cc(=O)n(-c3ccc(Cl)cc3)c(=O)[nH]2)CC1 | 31.4% (active)
37 | O=C(Cc1ccc(S(=O)(=O)N2CCOCC2)s1)NCCOc1ccccc1F | 0.747%
38 | CCN1C(=O)/C(=c2\s/c(=C3\Sc4ccccc4N3C)c(=O)n2C)N(C)C1=S | 1.12%
39 | CCOc1ccc(C(=O)CCN2CCOCC2)cc1 | 4.03%
40 | O=C(CSc1n[nH]c(-c2cccs2)n1)N1CCCCC1 | -0.392%

Row | Compound | inhibition
41 | CCOC(=O)c1cccc(NC(=O)CN2C(=O)C3CC=CCC3C2=O)c1 (stereo not given) | 3.31%
42 | N#Cc1c(N)sc2c1CCN(C(=O)OCc1ccccc1)C2 | 8.85%
43 | O=C(NNc1c2ccccc2nc2ccccc12)c1cc2ccccc2cc1O | 46.1% (active)
44 | O=C(CNS(=O)(=O)c1ccccc1)N1CCN(C(=O)c2ccco2)CC1 | 1.51%
45 | Cc1cccn2c(=O)c3cc(C(=O)NC4CCCCC4)sc3nc12 | 2%
46 | Cc1cccc(C2c3[nH]c4ccccc4c3CCN2C(=O)c2cc(-c3cccn3C)n[nH]2)n1 (stereo not given) | 21.1% (active)
47 | CCOc1ccc(C2C3=C(CCCC3=O)N(CC(=O)O)C3=C2C(=O)CCC3)cc1 | 63.4% (active)
48 | N#CC1=C(N)C(C#N)(C#N)[C@H](c2ccsc2)[C@H]2COCC=C12 | -27%
49 | O=C(Nc1ccccc1-c1nc2ccccc2[nH]c1=O)c1cccs1 | -0.663%
50 | CCc1nnc(NS(=O)(=O)c2ccc(NC(=O)c3cccc(OC(F)(F)C(F)F)c3)cc2)s1 | -0.123%
51 | CC1CN(C(=S)Nc2ccc(Br)cc2Cl)CC(C)O1 (stereo not given) | -3.05%
52 | COc1ccc(NS(=O)(=O)c2ccc(C)c(C(=O)N(C)Cc3ccc(OC)cc3OC)c2)cc1 | -0.0635%
53 | COC(=O)c1ccc(S(=O)(=O)NCc2ccccc2)n1C | -3.7%
54 | O=C(NC1CCCCC1)c1ccc(-c2ccc(Cl)cc2)o1 | 8.43%
55 | CC(OC(=O)CNC(=O)c1ccco1)C(=O)Nc1ccc(Cl)cn1 (stereo not given) | 0.318%
56 | CCOC(=O)c1c(NC(=O)NC(C)(C)C)sc2c1CCN(C)C2 | 12%
57 | Cc1sc2ncnc(N3CCC(C(=O)NNC(=O)c4ccc(F)cc4)CC3)c2c1C | 0.666%
58 | CCN1C(=O)[C@@H]2[C@@H](c3ccc(-c4cccc(Cl)c4)cc3)N3CCC[C@@]3(C(=O)OC)[C@@H]2C1=O | 0.656%
59 | COc1ccc(/C(O)=C2/C(=O)C(=O)N(CCCN(C)C)C2c2ccccc2)cc1OC (stereo not given) | 3.13%
60 | COc1ccc2oc(C(=O)N(CC(C)C)C3CCS(=O)(=O)C3)c(C)c2c1 (stereo not given) | -2.12%
